# Screening results: PubChem BioAssay, Broad Institute
# The full list was thinned out, with hits kept by preference.
# Tgondii IFNg: T. gondii growth inhibition under IFN-gamma | Toxoplasma gondii growth in IFN-gamma-treated host cells; stronger effect = lower value | activity change, negative = inhibition, % (concentration not given with the values) | 69,000 compounds, 3.8% hits; in the data active = activity change below about -70%, passing the limit was not always enough;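 note: host cells are HeLa cells infected with Toxoplasma gondii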
# Hits are given with their value; n = inactive; ! = not active in a repeat.
SMILES,Tgondii IFNg
Cc1c(C)n(C2CCCC2)c2ncnc(OC3CCN(C(=O)Cc4ccsc4)CC3)c12,-80.4
C1=C(c2ccccc2)CC(c2ccccc2)=NN=C1c1ccccc1,-87
Fc1ccc(-c2noc(-c3ccc4c(c3)OCO4)n2)cc1,n
Cc1ccc(CN2CCc3nc(N4CCOCC4)nc(NC(C)C)c3C2)s1,-98
COc1ccc(NC(=O)c2nnn(Cc3nc(-c4ccccc4)oc3C)c2C)cc1,-94.2
Cc1nc(N)nc(C)c1CC(=O)Nc1cnc2n1CCCC2,n
COc1ccc(C(=O)NCCc2sc(-c3ccc(Cl)cc3)nc2C)c(OC)c1,n
CC1CCN(S(=O)(=O)c2ccc3c(c2)CCC(=O)N3CC(=O)N2CCc3ccccc32)CC1,n
CCS(=O)(=O)N1CCC2(CC(=O)N(c3cnn(C)c3)C2)C1 (centres undefined),n
Cc1oc(-c2ccc(C(=O)N3CCC(C)CC3)cc2)nc1CN1CCc2ccccc21,n
Cc1cccnc1CN(Cc1ccccc1)C(=O)CN1CCCN(C)CC1,n
COc1ccc(Cn2ccc3ccc(C(=O)NO)cc32)cc1,n
NC(=S)N=Nc1c(O)n(Cc2ccccc2)c2ccccc12,-103
CCc1csc(CNC(=O)c2ccc(-c3ccc4c(c3)OCO4)nc2)n1,n
CN(Cc1ncc[nH]1)C(=O)c1coc(CN2CCN(c3ccccc3F)CC2)n1,n
Cn1nc(-c2ccccc2)cc1NC(=O)Cn1cnc(Cl)c1Cl,n
Cc1ccc(-c2nc(C)c(CCNC(=O)C(=O)Nc3ccc4c(c3)OCO4)s2)cc1,n
CCCNC(=O)N(C)C[C@H]1Oc2cc(C#C[C@@H](C)O)ccc2S(=O)(=O)N([C@@H](C)CO)C[C@@H]1C,n
Cc1cc2c(cc1-c1nccn1-c1ccc3cn[nH]c3c1)OCO2,-81.1
CO[C@H]1CN(C)C(=O)c2cc(NC(=O)c3nc4ccccc4s3)ccc2OC[C@@H](C)NC[C@@H]1C,n
O=c1[nH]c(NCCO)nc2sc3c(c12)CCCC3,n
CN(C)C1CCN(C(=O)c2cnc(-c3noc4cc(-c5ccc(F)cc5)ccc34)s2)CC1,-82
COc1ccccc1CNC(=O)c1c(O)c2cccnc2n(-c2ccc(F)cc2)c1=O,-73.9
Fc1cccc(CNc2c3c(nc4cc(-c5cccc(Cl)c5)nn24)CCC3)c1,-90
CNC1(c2ccc(OC)cc2)Oc2ccccc2C(C#Cc2ccccc2)=C1C (centres undefined),-106.6
SMILES,Tgondii IFNg
Cc1cc(C(F)(F)F)nc(CNC(=O)CCc2c(C)nn(C)c2C)n1,n
OC(CCCN1CCC(O)(c2ccc(Cl)cc2)CC1)c1ccc(F)cc1 (centres undefined),n
CCN1c2cc(C)ccc2-n2cccc2C12CCN(S(=O)(=O)c1c(C)cc(C)cc1C)CC2,-117.7
Cn1nc(-c2cccc(F)c2)c2c1C[C@H]1CN(Cc3nccs3)C[C@H]21,n
CN1CCOCC2(C1)CN(c1ccc(C#N)cc1)CCO2 (centres undefined),n
CN(Cc1cccc2ncccc12)C(=O)c1cnn(-c2ccc(F)cc2)c1,n
Cn1c2c(ccc1=O)CCN(Cc1nccs1)CC2,n
Cc1ccc(NC(=O)CN2C(=O)CCc3cc(S(=O)(=O)N4CCC(C)CC4)ccc32)cc1C,-99
CCOCc1nnc(NC(=O)c2nc(-c3ccc(F)cc3)oc2C)s1,n
CCN1c2ccccc2C(=O)NC12CCN(C(=O)NCc1ccc(C)cc1)CC2,n
COc1ccc(NC(=O)c2nc(Nc3ccccc3)c3ccccc3n2)cc1,n
CC(C)CN1C[C@@H]2CCN(C(=O)c3ccccn3)CC[C@H]2S1(=O)=O,n
CCCCN(C)C(=O)c1nc(-c2cccc(F)c2)n2c1CCCCC2,n
Cc1ccc(C2(O)C(=O)N(Cc3nc(-c4ccccc4)oc3C)c3ccccc32)cc1 (centres undefined),n
CC(C)c1cc(CN(C)Cc2cnc3c(-c4ccccc4)cnn3c2)on1,n
Cn1cc(CN2CCc3ncnc(-c4cccc(F)c4)c3CC2)cn1,n
CCn1ncc(C(=O)NCC(C)Cn2nc(C)cc2C(F)(F)F)c1C (centres undefined),n
Cn1ccnc1C1(O)COC2(CCN(C(=O)c3cccs3)CC2)C1 (centres undefined),n
COc1ccc(-n2c(SCC#N)nnc2-c2cccnc2)cc1,n
Cc1nc(-c2ccc(Cl)cc2)sc1CCNC(=O)c1ccccc1F,n
OCc1cccc(-n2ccnc2-c2ccnn2-c2ccccc2)c1,n
Cc1ccc(-c2nnc(-c3nc(NCCc4cccs4)c4ccccc4n3)o2)cc1,n
CC(C)CCN1C2(CCN(S(=O)(=O)C3CC3)C2)c2ccccc2S1(=O)=O (centres undefined),n
Cc1ccc(-c2nc(CN3CCN(C(=O)NC4CCCCC4)CC3)c(C)o2)cc1,n
CCn1c(=O)c(-c2nc(-c3ccccc3Cl)no2)c(O)c2cc(F)ccc21,n
SMILES,Tgondii IFNg
COc1cccc(NC(=O)c2nc(Nc3ccc(C)cc3)c3ccccc3n2)c1,-88
COc1ccc(-c2ccccc2OC(C)C(N)=O)cn1 (centres undefined),n
Cc1[nH]c2ccc(CNC(=O)C3CC(=O)N(Cc4ccccn4)C3)cc2c1C (centres undefined),n
CCCCN(CC)C(=O)c1ncn2c1CN(CC1CC1)S(=O)(=O)c1ccccc1-2,n
Cc1oc(C2CCN(C(=O)c3cc(F)ccc3Cl)CC2)nc1C(=O)N1CCCC1,n
Cn1c(=O)c2c(nc(SCCN3CCCCC3)n2C)n(C)c1=O,n
CCc1c(C)sc2c1CCN(Cc1nc(-c3cc(C)ccc3C)oc1C)C2c1ccccc1 (centres undefined),n
Cc1c(C)c(C)c(S(=O)(=O)Nc2cc(-c3ccccc3)nn2CCC#N)c(C)c1C,-88
Cn1nc(-c2ccc(S(N)(=O)=O)s2)cc1C(F)(F)F,n
O=C(Nc1ncc(Cc2cccc3ccccc23)s1)c1ccc(Cl)cc1,-100.5
Cc1ccccc1NC(=O)N1C[C@H]2[C@H](C(=O)NCC(C)C)CCS(=O)(=O)[C@H]2C1,n
CCCN1CCC(N2CCC3(CC2)C(=O)N(CCCc2ccncc2)C(=O)N3CCC(C)C)CC1,n
CN1CC2(CCN(C(=O)CCn3cc(Cl)cn3)C2)OC1=O (centres undefined),n
COc1ccccc1-c1cc2c(=O)n(Cc3nc(-c4ccc(C)cc4C)oc3C)ccn2n1,n
Cc1ccccc1C(=O)NCCc1sc(-c2ccc(Cl)cc2)nc1C,n
O=C(Cn1ncc2c(N3CCN(c4ccccn4)CC3)ncnc21)Nc1ccc(F)c(Cl)c1,n
O=C(c1ccc(F)cc1)[C@H]1CCCN(C(=O)c2n[nH]c3c2CCC3)C1,n
Cc1ccc(NC(=O)c2nc(Nc3ccccc3)c3ccccc3n2)c(C)c1,n
C=CCc1c(C)nc(SC)nc1Nc1ccc(C(=O)O)cc1,n
C/C=C/c1ccc2c(c1)O[C@@H](CN(C)C(=O)Nc1ccc(OC)cc1)[C@@H](C)CN([C@@H](C)CO)S2(=O)=O,n
CN(C)CC/C=C1/c2ccccc2Sc2ccc(Cl)cc21,n
COc1ccc(NC(=O)NCC(c2cccnc2)c2cn(C)c3ccccc23)c(OC)c1 (centres undefined),n
Cn1cnc2cc(C(=O)N3CCCC(Nc4ccc(F)c(F)c4)C3)cnc21 (centres undefined),n
CN1CCN(C(=O)NCc2nc(-c3cccc(F)c3)c(-c3ccccn3)[nH]2)CC1,n
COc1cccc(C(=O)N2CCc3c([nH]c4ccccc34)C2c2cccnc2)c1 (centres undefined),-107
CC(=O)Oc1cccc(-c2csc(-n3nc(C(F)(F)F)cc3-c3ccc(Cl)cc3)n2)c1,-93.2
O=C(Nc1ccc2c(c1)CS(=O)(=O)C2)c1cccs1,n
CC(C)(C)c1ccc(C(=O)N2CCCn3c2nc2ccccc2c3=O)cc1,n
Cc1ccc(Nc2nc3nonc3n3cnnc23)cc1Cl,-106.4
Clc1ccc(SCc2csc(-c3ccc(Cl)cc3)n2)cc1,n
